Laboratory results published in PubChem BioAssay (NCATS).
Records with an inconclusive call do not appear. A call without a number means that no potency is given here. A number with no mark means an inactive call. Calls of active or inactive are those of the source. Calls come from the whole dose curve; as a rule, active = well fitted curve in the direction sought with a large enough effect; inconclusive = small, poorly fitted or top-dose-only effect, or another doubt; inactive = no such curve, though single readings can be large; an effect the other way counts as inactive or inconclusive.

Legend:
[1] = target: Cellular tumor antigen p53 (Homo sapiens) (UniProt P04637); assay: Primary qHTS for small molecule compounds that upregulate eGFP-tagged delta133p53alpha (in N-terminal) cells. (AID 2060322); settings: NCI-H358 eGFP-delta133p53alpha fluorescence, 24 h; activation: hits give high values; note: nearly all actives have a fitted effect of over 75% in size; note: potency is the fitted concentration of half-maximal effect; for activation: series mostly up to about 56 µM
Sequence of Cellular tumor antigen p53 (Homo sapiens) (P04637 whole entry, looked up): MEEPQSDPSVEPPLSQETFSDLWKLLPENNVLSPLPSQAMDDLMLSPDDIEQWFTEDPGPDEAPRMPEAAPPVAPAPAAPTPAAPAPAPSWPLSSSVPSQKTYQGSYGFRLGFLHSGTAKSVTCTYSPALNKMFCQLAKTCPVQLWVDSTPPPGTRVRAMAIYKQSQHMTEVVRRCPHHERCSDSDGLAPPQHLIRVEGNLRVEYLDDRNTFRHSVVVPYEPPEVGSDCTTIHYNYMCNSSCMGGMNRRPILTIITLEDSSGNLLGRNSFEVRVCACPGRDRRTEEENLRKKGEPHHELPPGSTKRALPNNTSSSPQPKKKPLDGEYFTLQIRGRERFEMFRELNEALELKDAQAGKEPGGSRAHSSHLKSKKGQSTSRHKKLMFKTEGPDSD
Outline: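 NCI-H358 cells pre-induced 24 h with 10 ng/ml doxycycline to express N-terminal eGFP-delta133p53alpha, then dosed 24 h at 37C without doxycycline; fixed, Hoechst-stained, GFP intensity by laser scanning cytometry, normalized to DMSO (0%) and 57.5 uM 5-azacytidine (100%).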

[2] = target: Aldehyde dehydrogenase, mitochondrial (Homo sapiens) (UniProt P05091); assay: qHTS for Inhibitors of the Aldehyde Dehydrogenase Family (ALDH2) Primary screen (AID 2061308); note: nearly all actives have a fitted effect of over 55% in size
[3] = target: Retinaldehyde dehydrogenase 3 (Homo sapiens) (UniProt P47895); assay: qHTS for Inhibitors of the Aldehyde Dehydrogenase Family (ALDH1A3) Primary screen (AID 2061315)

COC1CC(OC2CCC3(C)C(=CCC4C3C(OC(C)=O)C(OC(=O)/C=C/c3ccccc3)C3(C)C(C(C)O)CCC43O)C2)OC(C)C1OC1CC(OC)C(OC2OC(C)C(OC3OC(CO)C(O)C(O)C3O)C(OC)C2O)C(C)O1 (centres undefined)
activation [1]: 2.29%
activity change, negative = inhibition [2]: 13.8% [at 11.2 µM]
activity change, negative = inhibition [3]: 9.46% [at 11.2 µM]

N#C/C(=C1\Nc2ccccc2S1)c1ccnc(NCCc2cccnc2)n1
Potency [1]: 19 µM (active)
Potency [2]: inactive
Potency [3]: inactive

CC(=O)OCC1=CCC2C(C)(C)CCCC2(C)C12CCC(C)(CC(=O)O)O2 (centres undefined)
activation [1]: 25.9%
Potency [2]: inactive
Potency [3]: inactive

C=Cc1ccc(O[C@@H]2O[C@H](CO[C@@H]3O[C@@H](C)[C@H](O)[C@@H](O)[C@H]3O)[C@@H](O)[C@H](O)[C@H]2O)cc1
activation [1]: 0.893%
Potency [2]: inactive
Potency [3]: inactive

CC(=O)O[C@@H]1[C@H](O[C@@H]2O[C@H](CO)[C@@H](O)[C@H](O)[C@H]2O)[C@@H](O[C@@H]2O[C@@H](C)[C@H](O)[C@@H](O[C@@H]3O[C@H](CO)[C@@H](O)[C@H](O)[C@H]3O)[C@H]2O)[C@H](OC(=O)[C@]23CCC(C)(C)C[C@H]2C2=CCC4[C@@]5(C)C[C@H](O)[C@H](O[C@@H]6O[C@H](C(=O)O)[C@@H](O)[C@H](O)[C@H]6O)[C@@](C)(C(=O)O)C5CC[C@@]4(C)[C@]2(C)CC3)O[C@@H]1C (some centres undefined)
activation [1]: 2.29%
activity change, negative = inhibition [2]: 6.2% [at 11.2 µM]
activity change, negative = inhibition [3]: -6.53% [at 11.2 µM]

C=C1CCC2C(C)(C)C(O)CCC2(C)C1CCC(C)CCOC(C)=O (centres undefined)
activation [1]: 5.36%
Potency [2]: inactive
Potency [3]: inactive

CC(=O)OCC(=O)O[C@@H]1[C@H]2[C@@H](OC(=O)c3ccccc3)[C@@H](C)C[C@]2(O)[C@H](OC(C)=O)C2(C)[C@H]3CC(C)(C)C(=O)[C@@H]3CC1(OC(C)=O)[C@@H]2OC(C)=O (some centres undefined)
activation [1]: -11.6%
Potency [2]: inactive
Potency [3]: inactive

COC(=O)c1cc(Br)cnc1N1CCC(NC2CCCCC2)C(O)C1 (centres undefined)
activation [1]: -10.3%
Potency [2]: inactive
Potency [3]: inactive

C/C(=C/C=C\C=C\Cc1cnco1)[C@@H](O)C(C)(C)C(N)=O
activation [1]: -11.5%
Potency [2]: inactive
Potency [3]: inactive

CCC(CC)(NC(=O)C(C)C)C(=O)N[C@@H](CCCN=C(N)N)C(=O)NC1(C(=O)NC(c2ccc(F)cc2)c2ccc(F)cc2)CCCC1
activation [1]: -15.7%
Potency [2]: inactive
Potency [3]: inactive

C[C@@H]1C[C@@H](O)[C@@]2(CO)C(CO)=CCC[C@@H]2[C@@]12C[C@@H](c1ccoc1)OC2=O
activation [1]: 21.4%
Potency [2]: inactive
Potency [3]: inactive

C[C@@H]1C[C@@H](O)[C@@]23CO[C@]2(CO)C[C@@H](O)CC3[C@@]12CC(c1ccoc1)OC2=O (some centres undefined)
activation [1]: -7.14%
Potency [2]: inactive
Potency [3]: inactive

C=C[C@@]1(C)CCC2=C([C@H]1OC(C)=O)[C@H](OC(C)=O)CC1[C@](C)(C(=O)OC)CC[C@H](OC(C)=O)[C@]21C (some centres undefined)
activation [1]: 15.2%
Potency [2]: inactive
Potency [3]: inactive

C=C1CCC2C(C)(C(=O)O)CCCC2(C)C1CCC1=CCOC1=O (centres undefined)
activation [1]: 31.2%
Potency [2]: inactive
Potency [3]: inactive

CC(C)C(N)C(=O)OCCOCn1cnc2c(=O)[nH]c(N)nc21 (centres undefined)
activation [1]: 8.93%
Potency [2]: inactive
Potency [3]: inactive

CC1(C)CCC2(C(=O)OC3OC(COC4OC(CO)C(O)C(O)C4O)C(O)C(O)C3O)CCC3(C)C(=CCC4C5(C)CCC(O)C(C)(C(=O)O)C5CCC43C)C2C1O (centres undefined)
activation [1]: 5.34%
Potency [2]: inactive
Potency [3]: inactive

COc1c(C(O)CC(C)C)ccc2c1C(=O)OCc1cc(C)cc(O)c1O2 (centres undefined)
activation [1]: -2.68%
Potency [2]: inactive
Potency [3]: inactive

CCn1nnnc1NCc1ccc(C(C)C)cc1
activation [1]: 3%
Potency [2]: inactive
Potency [3]: inactive

CC(NC(=O)CC(=O)O)C(=O)Nc1ccccc1C(N)=O (centres undefined)
activation [1]: -3.05%
Potency [2]: inactive
Potency [3]: inactive

Cc1ccccc1CN1C2=NCCN2C(=O)C2=C1CCN(Cc1ccccc1)C2
activation [1]: 29%
Potency [2]: inactive
Potency [3]: inactive

CC(=O)O[C@H]1C[C@@]2(C)[C@@H](C[C@@H](O)[C@H]3[C@@]4(C)CC[C@@H](O)[C@@H](C)[C@@H]4CC[C@@]32C)/C1=C(\CCC=C(C)C)C(=O)O
activation [1]: 9%
Potency [2]: inactive
Potency [3]: inactive

OCC1OC(Oc2cc(O)c3c(c2)OC(c2ccc(O)cc2)C(O)C3)C(O)C1O (centres undefined)
activation [1]: -25.2%
Potency [2]: inactive
Potency [3]: inactive

CC(O)(C(=O)O)C1CCC2(C)C1CCC1(C)C2CCC2C3(C)CCC(O)C(C)(COC4OC(CO)C(O)C(O)C4O)C3CCC21C (centres undefined)
activation [1]: 1.53%
Potency [2]: inactive
Potency [3]: inactive

CC(C)=CCc1ccc(Oc2c(O)cc(C)cc2CO)c(C(=O)O)c1O
activation [1]: 3.82%
Potency [2]: inactive
Potency [3]: inactive

COC(=O)C1=COC(OC2OC(CO)C(O)C(O)C2O)C2C1C=CC2(O)CO (centres undefined)
activation [1]: -3.57%
Potency [2]: inactive
Potency [3]: inactive

C/C(=C\CC[C@H](CO)[C@@H]1CC[C@]2(C)C3=C(CC[C@@]12C)[C@@]1(C)CCC(=O)C(C)(C)C1CC3)C(=O)O (some centres undefined)
activation [1]: -4.58%
Potency [2]: inactive
Potency [3]: inactive

C=C1CC2C3(C)C(OC(C)=O)CC(=O)OC(C)(C)C3C(O)C(OC(C)=O)C2(C)C2C(=O)OC(C)C(=O)C12C (centres undefined)
activation [1]: -19.8%
Potency [2]: inactive
Potency [3]: inactive

CC(=O)OC12CC(C)C(O)C1/C=C(/COC1OC(CO)C(O)C(O)C1O)CCC1C(/C=C(\C)C2=O)C1(C)C (centres undefined)
activation [1]: -9.16%
Potency [2]: inactive
Potency [3]: inactive

CC1CCC2(C(=O)OC3OC(CO)C(O)C(O)C3O)CCC3(C)C(=CCC4C5(C)CC(O)C(O)C(C)(C(=O)O)C5CCC43C)C2C1(C)O (centres undefined)
activation [1]: -18.3%
Potency [2]: inactive
Potency [3]: inactive

C[C@H]1[C@H](C)CC[C@]2(C(=O)O)CC[C@]3(C)C(=CCC4[C@@]5(C)C[C@@H](O)[C@H](O)C(C)(C)C5CC[C@]43C)[C@H]12 (some centres undefined)
activation [1]: -9.16%
Potency [2]: inactive
Potency [3]: inactive

CC(=O)O[C@H]1[C@H](O[C@H]2CC[C@]34C[C@]35CC[C@]3(C)[C@@H]([C@@]6(C)CC[C@@H](C(C)(C)O)O6)[C@@H](O)C[C@@]3(C)[C@@H]5C[C@H](O[C@@H]3O[C@H](CO)[C@@H](O)[C@H](O)[C@H]3O)[C@H]4C2(C)C)OC[C@@H](OC(C)=O)[C@@H]1O
activation [1]: -7.67%
Potency [2]: inactive
Potency [3]: inactive

C=C1C(O)CC2C(C(=O)O)=COC(O[C@@H]3O[C@H](COC(=O)/C=C/c4ccc(O)cc4)[C@@H](O)[C@H](O)[C@H]3O)C12 (some centres undefined)
activation [1]: -6.87%
Potency [2]: inactive
Potency [3]: inactive

CC(C)=CC/C=C(/C)[C@H]1CC[C@]2(C)[C@@H]1[C@H](O)CC1[C@@]3(C)CC[C@H](O)C(C)(C)[C@@H]3[C@@H](O[C@@H]3O[C@H](CO)[C@@H](O)[C@H](O)[C@H]3O[C@@H]3O[C@@H](C)[C@H](O)[C@@H](O)[C@H]3O)C[C@]12C (some centres undefined)
activation [1]: -7.63%
Potency [2]: inactive
Potency [3]: inactive

C=C1C(=O)O[C@@H]2/C=C(\C)CC/C=C(\C(=O)O[C@@H]3O[C@H](CO)[C@@H](O)[C@H](O)[C@H]3O)CC[C@@H]12
activation [1]: -5.36%
Potency [2]: inactive
Potency [3]: inactive

Cc1cccc(N2CCN(C(=O)c3cc(S(=O)(=O)N(C)C)ccc3N3CCCC3)CC2)c1C
activation [1]: -4.33%
Potency [2]: inactive
Potency [3]: inactive

Cc1ccc2c(Nc3ccc(Cl)cc3)nccc2c1Nc1ncccc1-c1ncnc2nc[nH]c12
Potency [1]: 9.53 µM (active)
Potency [2]: inactive
Potency [3]: inactive

C=CC(C)(O)CC/C=C(\C)C(=O)OCC1OC(OC2CCC3(C)C(CCC4(C)C3CC=C3C5CC(C)(C)C(O)CC5(C(=O)O)CCC34C)C2(C)C)C(O)C(OC2OC(CO)C(O)C(OC3OC(CO)C(O)C(OC4OC(COC5OC(CO)C(O)C(O)C5O)C(O)C(O)C4O)C3O)C2O)C1O (centres undefined)
activation [1]: 9.92%
activity change, negative = inhibition [2]: 1.9% [at 11.2 µM]
activity change, negative = inhibition [3]: -5.36% [at 11.2 µM]

CC(C(=O)O)c1ccc(/C=C2\CCCCC2=O)cc1 (centres undefined)
activation [1]: -13.4%
Potency [2]: inactive
Potency [3]: inactive

C=C[C@H]1[C@H](O[C@@H]2O[C@H](CO)[C@@H](O)[C@H](O)[C@H]2O)OC=C(C(=O)OC)[C@H]1CC(=O)O
activation [1]: -12.2%
Potency [2]: inactive
Potency [3]: inactive

O=C(C[C@@H]1C(C(=O)O)=CO[C@@H](O[C@@H]2O[C@H](CO)[C@@H](O)[C@H](O)[C@H]2O)/C1=C\CO)OCCc1ccc(O)c(O)c1
activation [1]: -14.3%
Potency [2]: inactive
Potency [3]: inactive

Cn1cc(S(C)=O)c(=O)c2ccc(F)cc21 (centres undefined)
activation [1]: -7.53%
Potency [2]: inactive
Potency [3]: inactive

O=C(C1=CCN2c3c(cccc31)OC[C@H]2CN1CCOCC1)c1cccc2ccccc12
activation [1]: 27.7%
Potency [2]: inactive
Potency [3]: inactive

CC(=O)O[C@H]1CC2C(COC(=O)CC(C)C)=CO[C@@H](OC(=O)CC(C)C)C2[C@]12CO2 (some centres undefined)
Potency [1]: 10.4 µM (active)
Potency [2]: inactive
Potency [3]: inactive

CCC(CC)Nc1nc(C)c(-c2ccc(OC(F)(F)F)cc2OC)nc1OC
activation [1]: -3.57%
Potency [2]: inactive
Potency [3]: inactive

CNCCN1CCC(c2cc(CN(C)C(=O)c3cccc(Oc4ccccc4)c3)ccn2)CC1
activation [1]: -4.33%
Potency [2]: inactive
Potency [3]: inactive

CC(C)(C)NC(=O)[C@@H](c1cccnc1)N(C(=O)c1ccco1)c1ccc(C(C)(C)C)cc1
activation [1]: 5%
Potency [2]: inactive
Potency [3]: inactive

CC(=O)OC1C(O)CC2(C)C(CCC(C)C23Cc2c(O)cc(CO)c(C=O)c2O3)C1(C)C (centres undefined)
activation [1]: 6.87%
Potency [2]: inactive
Potency [3]: inactive

C[C@@H]1C(=O)O[C@H]2C[C@]34[C@H]5C[C@@H](C(C)(C)C)[C@]36[C@@H](OC(=O)[C@H]6O)O[C@]4(C(=O)O5)[C@]21O
activation [1]: -22.1%
Potency [2]: inactive
Potency [3]: inactive
